This note sets out measurements from ChEMBL document CHEMBL3988442, “University of Dundee, Small-Polar-MMV Screening Library” (2021).

For some of these results: Results with a measured potency or affinity are listed apart.

Holding throughout (set-up): scale not given: direction of the effect not stated beside the values
Test [1] concerns the target Protein translocase subunit SecA (Escherichia coli (strain K12)) (UniProt P10408). The test can be described thus: Assay to Identify E. coli SecA ATPase Inhibitors. It is filed as functional. The following applies: 30 µM.
The target in test [2] is T1, Ubiquitin-activating enzyme e1, putative (Leishmania donovani (strain BPK282A1)) (UniProt E9BSI1).
T1 sequence (whole entry): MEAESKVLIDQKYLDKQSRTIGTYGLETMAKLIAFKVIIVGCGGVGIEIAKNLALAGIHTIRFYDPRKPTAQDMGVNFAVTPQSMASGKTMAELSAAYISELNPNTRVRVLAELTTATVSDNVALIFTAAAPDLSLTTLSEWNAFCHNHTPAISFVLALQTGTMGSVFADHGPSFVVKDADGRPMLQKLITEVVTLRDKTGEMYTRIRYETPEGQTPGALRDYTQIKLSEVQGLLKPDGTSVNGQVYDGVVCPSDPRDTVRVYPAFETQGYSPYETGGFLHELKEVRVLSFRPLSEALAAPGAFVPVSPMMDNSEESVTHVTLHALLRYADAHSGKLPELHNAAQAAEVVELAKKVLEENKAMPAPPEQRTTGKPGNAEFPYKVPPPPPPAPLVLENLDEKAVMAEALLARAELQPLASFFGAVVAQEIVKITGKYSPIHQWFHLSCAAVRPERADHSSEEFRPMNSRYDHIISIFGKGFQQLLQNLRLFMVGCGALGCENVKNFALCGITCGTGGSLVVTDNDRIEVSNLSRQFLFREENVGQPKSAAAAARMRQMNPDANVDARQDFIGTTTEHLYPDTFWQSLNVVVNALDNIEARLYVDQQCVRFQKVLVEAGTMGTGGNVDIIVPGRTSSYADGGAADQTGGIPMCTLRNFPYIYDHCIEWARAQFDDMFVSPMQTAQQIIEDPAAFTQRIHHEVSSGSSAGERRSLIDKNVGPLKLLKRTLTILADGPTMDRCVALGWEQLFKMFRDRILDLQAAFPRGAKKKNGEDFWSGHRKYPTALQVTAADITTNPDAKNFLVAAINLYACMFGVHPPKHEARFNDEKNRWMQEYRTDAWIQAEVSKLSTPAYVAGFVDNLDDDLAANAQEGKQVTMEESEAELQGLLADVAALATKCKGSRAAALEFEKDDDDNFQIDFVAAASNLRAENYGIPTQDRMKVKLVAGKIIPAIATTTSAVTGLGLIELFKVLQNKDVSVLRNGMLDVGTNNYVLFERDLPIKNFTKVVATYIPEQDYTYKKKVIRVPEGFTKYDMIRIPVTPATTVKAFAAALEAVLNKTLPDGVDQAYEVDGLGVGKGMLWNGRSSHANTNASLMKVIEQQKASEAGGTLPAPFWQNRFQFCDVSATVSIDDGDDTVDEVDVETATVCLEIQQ
The test can be described thus: Leishmania donovani Ubiquitin Activating Enzyme (LdE1). The format is functional. Conditions: 30 µM.

Test [3] concerns the target AMP-activated protein kinase, AMPK (Homo sapiens) (UniProt P54646+O43741+P54619+Q9UGJ0+Q9Y478+Q13131+Q9UGI9). Put plainly: AMP-dependent Kinase enzyme assay. An in vitro enzyme assay that detects ADP turnover that is directly proportional to AMPK activity. This uses naive AMPK that is activated during the assay with MK-8722. It is filed as functional. The following applies: 30 µM.

In test [4] the target is Sialic acid-binding Ig-like lectin 9 (Homo sapiens) (UniProt Q9Y336). Put plainly: Hs-Siglec9 ALPHAscreen SOP 20170721. Conditions: 10 µM.
The subject of test [5] is Trypanosoma cruzi. Put plainly: Trypanosoma cruzi phosphomannomutase and mannose-1-phosphate guanylyltransferase assay. It is filed as functional. Conditions: 10 µM.
The target of test [6] is T2, Arginase-2, mitochondrial (Homo sapiens) (UniProt P78540).
T2 sequence (whole entry): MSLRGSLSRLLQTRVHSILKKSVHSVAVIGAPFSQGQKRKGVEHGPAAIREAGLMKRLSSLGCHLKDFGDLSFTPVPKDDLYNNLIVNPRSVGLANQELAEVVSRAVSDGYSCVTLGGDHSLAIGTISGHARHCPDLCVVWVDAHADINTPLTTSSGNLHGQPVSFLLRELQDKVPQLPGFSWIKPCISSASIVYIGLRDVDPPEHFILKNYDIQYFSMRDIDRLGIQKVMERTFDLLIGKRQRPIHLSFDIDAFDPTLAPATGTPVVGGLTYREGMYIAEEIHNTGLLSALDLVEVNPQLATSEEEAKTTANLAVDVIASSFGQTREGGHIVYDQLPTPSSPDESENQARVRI
The test can be described thus: in vitro enzyme assay to detect the production of urea directly proportional to the activity of Arginase II. Further: in the data most compounds retested in dose-response had high values. The format is functional. The following applies: 33.3 µM.

Test [7] addresses T3, Proteasome subunit beta (Trypanosoma cruzi) (UniProt O96673).
T3 sequence (whole entry): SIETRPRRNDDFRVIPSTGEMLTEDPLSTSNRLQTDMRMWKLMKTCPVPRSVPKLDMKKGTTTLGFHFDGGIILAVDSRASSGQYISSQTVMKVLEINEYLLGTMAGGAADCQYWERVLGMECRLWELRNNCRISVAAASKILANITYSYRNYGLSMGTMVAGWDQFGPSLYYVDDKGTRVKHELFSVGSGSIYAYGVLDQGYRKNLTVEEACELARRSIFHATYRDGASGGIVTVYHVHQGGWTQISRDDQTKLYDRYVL
Put plainly: Trypanosoma cruzi proteasome chymotrypsin-like activity (TcProtChymo) assay. Further: in the data most compounds retested in dose-response had high values. Conditions: 9.37 µM. The format is functional.

Test [8] is filed under the species Homo sapiens. The test can be described thus: To identify inhibition of the IFN signalling (Jak-Stat) pathway via expression of an eGFP reporter gene under the control of an IFN-stimulated response element (ISRE) containing MxA promoter. The following applies: 30 µM. It is filed as functional.
Test [9] concerns the target T4, Tyrosyl-tRNA synthetase, putative (Trypanosoma cruzi (strain CL Brener)) (UniProt Q4DSP6).
T4 sequence (whole entry): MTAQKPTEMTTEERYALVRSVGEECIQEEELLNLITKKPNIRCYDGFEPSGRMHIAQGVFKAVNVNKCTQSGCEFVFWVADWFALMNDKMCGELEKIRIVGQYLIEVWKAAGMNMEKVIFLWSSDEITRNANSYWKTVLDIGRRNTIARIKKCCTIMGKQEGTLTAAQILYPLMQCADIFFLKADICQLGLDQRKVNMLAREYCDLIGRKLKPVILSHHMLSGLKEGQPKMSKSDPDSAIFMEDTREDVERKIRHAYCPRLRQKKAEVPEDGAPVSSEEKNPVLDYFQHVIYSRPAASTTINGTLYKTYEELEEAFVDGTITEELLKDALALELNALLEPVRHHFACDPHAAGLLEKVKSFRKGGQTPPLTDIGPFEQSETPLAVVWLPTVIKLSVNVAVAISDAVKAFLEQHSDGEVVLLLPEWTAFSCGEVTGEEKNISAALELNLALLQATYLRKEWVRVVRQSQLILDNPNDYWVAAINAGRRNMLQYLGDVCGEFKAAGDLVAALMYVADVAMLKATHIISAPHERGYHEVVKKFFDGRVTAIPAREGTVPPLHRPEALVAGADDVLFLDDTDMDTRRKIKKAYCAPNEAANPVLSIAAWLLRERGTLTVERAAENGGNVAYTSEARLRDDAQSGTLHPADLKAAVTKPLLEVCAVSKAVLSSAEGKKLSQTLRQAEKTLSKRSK
The test can be described thus: Trypanosoma cruzi tyrosyl tRNA synthetase (TcYRS) _High Tyrosine SOP. Further: in the data most compounds retested in dose-response had high values. It is filed as functional. Conditions: 30 µM.

For test [10], the target named is T4, Tyrosyl-tRNA synthetase, putative (Trypanosoma cruzi (strain CL Brener)). Put plainly: Trypanosoma cruzi tyrosyl tRNA synthetase (TcYRS) SOP. It is filed as functional. The following applies: 30 µM.
Test [11] deals with Chromo domain-containing protein 1 (Saccharomyces cerevisiae (strain ATCC 204508 / S288c) (Baker's yeast)) (UniProt P32657). The test can be described thus: ScCHD-1 Enzyme Inhibition Assay. Further: in the data most compounds retested in dose-response had high values. It is filed as functional. The following applies: 30 µM.
Chromo domain-containing protein 1 (Saccharomyces cerevisiae (strain ATCC 204508 / S288c) (Baker's yeast)), sequence (P32657 whole entry, the tested form may be a part): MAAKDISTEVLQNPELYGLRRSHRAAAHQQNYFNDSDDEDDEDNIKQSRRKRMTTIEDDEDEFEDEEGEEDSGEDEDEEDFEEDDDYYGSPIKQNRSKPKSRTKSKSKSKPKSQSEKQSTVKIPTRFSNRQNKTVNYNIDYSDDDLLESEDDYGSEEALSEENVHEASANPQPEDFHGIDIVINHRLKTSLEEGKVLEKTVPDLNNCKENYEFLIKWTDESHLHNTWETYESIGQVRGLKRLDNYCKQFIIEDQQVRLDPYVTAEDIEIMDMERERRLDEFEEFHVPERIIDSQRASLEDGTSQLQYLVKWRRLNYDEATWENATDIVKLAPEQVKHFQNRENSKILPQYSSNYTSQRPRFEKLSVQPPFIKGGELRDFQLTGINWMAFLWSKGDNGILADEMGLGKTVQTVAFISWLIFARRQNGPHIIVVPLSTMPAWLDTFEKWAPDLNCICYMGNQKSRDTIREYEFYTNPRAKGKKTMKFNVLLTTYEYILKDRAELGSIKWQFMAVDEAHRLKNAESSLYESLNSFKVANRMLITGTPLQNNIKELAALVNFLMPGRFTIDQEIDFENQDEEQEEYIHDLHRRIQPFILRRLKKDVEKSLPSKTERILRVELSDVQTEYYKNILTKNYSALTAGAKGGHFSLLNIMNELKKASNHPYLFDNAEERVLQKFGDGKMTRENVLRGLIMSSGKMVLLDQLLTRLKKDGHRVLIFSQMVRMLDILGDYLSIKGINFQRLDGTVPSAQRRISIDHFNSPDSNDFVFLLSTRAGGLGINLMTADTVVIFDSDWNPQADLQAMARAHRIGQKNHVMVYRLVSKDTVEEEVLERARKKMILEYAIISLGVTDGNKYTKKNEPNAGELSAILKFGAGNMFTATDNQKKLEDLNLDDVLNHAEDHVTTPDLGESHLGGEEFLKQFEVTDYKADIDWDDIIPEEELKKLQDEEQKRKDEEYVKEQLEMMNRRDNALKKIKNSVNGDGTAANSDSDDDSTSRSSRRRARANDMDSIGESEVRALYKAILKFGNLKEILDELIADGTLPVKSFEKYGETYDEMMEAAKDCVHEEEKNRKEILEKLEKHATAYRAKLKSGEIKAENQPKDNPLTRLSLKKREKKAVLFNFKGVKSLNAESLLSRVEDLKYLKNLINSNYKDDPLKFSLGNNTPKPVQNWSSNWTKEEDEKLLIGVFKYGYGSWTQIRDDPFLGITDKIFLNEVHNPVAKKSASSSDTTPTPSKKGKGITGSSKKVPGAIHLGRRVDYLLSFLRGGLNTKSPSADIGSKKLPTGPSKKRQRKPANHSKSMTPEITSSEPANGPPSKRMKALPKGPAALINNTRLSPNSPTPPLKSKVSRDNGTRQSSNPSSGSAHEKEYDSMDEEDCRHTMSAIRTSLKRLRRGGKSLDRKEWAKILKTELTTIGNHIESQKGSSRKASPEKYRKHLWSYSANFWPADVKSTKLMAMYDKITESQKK

Protein translocase subunit SecA (Escherichia coli (strain K12)), sequence (P10408 whole entry): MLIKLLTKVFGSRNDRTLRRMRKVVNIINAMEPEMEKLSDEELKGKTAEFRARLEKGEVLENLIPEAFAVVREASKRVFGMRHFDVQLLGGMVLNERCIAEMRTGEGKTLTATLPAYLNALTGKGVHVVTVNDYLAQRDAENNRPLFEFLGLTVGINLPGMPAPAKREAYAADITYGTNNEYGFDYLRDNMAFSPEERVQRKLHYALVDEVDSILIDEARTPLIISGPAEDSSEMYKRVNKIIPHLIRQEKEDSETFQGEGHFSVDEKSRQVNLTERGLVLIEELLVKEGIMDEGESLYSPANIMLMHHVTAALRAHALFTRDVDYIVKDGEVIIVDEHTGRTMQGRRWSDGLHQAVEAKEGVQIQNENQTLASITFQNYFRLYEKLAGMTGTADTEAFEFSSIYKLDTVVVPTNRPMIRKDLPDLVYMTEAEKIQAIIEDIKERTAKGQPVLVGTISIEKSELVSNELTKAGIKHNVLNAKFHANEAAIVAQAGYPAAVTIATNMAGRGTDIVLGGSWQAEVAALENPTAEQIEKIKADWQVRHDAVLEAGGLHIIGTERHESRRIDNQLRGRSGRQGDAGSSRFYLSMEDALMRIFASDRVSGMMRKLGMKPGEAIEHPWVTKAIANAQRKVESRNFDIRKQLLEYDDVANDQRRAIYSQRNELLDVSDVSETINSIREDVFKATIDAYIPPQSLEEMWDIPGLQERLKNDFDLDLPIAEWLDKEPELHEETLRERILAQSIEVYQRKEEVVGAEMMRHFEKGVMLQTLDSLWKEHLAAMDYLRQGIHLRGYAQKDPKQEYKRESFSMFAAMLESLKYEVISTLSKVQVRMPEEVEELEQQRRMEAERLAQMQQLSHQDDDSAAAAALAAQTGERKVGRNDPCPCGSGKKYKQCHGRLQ
Sialic acid-binding Ig-like lectin 9 (Homo sapiens), sequence (Q9Y336 whole entry): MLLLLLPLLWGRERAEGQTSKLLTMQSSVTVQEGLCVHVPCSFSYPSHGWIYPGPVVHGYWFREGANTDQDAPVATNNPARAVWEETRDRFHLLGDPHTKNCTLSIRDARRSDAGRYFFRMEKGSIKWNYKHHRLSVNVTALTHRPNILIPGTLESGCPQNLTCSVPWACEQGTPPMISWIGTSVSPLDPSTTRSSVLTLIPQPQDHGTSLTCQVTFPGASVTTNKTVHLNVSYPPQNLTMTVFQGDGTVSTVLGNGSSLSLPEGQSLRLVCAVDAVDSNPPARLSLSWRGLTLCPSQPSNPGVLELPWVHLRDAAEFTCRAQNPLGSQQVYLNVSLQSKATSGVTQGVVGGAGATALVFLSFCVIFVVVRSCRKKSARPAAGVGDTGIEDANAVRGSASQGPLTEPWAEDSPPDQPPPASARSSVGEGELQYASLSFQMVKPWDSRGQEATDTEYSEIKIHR

With `O=C(c1ccc[nH]1)N1CCC(c2nccn2Cc2ccncc2)CC1`, the Percent Effect is -3.39% in test [1]; 13.7% in [2]; -1.71% in [3]; 5.74% in [4]; 7.05% in test [5]; 14.1% in [6]. Also, the Percent Effect in test [7] is 8.7%; in [8], 11.4%; in test [9] it was 5.38%; in test [10] it was 10%; in test [11] it was -6.61%.
As to `O=C(c1cccc2c1OCO2)N1CCCC1c1noc(C2CC2)n1` (stereo unspecified), the Percent Effect was -5.41% in test [1]; 5.06% in test [2]; -1.36% in [3]; -1.04% in [4]; 10.5% in test [5]; -3.42% in [6]. In addition, the Percent Effect in test [7] is -2.38%; in test [8] it was 5%; in test [9], 4.43%; in test [10], 11.4%; in [11], -6.85%.
Regarding `CCn1cc(CN(C)S(=O)(=O)c2cc(Cl)ccc2Cl)cn1`, the Percent Effect in [1] was -0.942%; in test [2], 14.7%; in test [3] it was -0.125%; in test [4], -2.27%; in test [5], -6.09%; in [6], -8.98%. Moreover, the Percent Effect in test [7] was 15.9%; in [8], 2.3%; in [9], 0%; in [10], 7.69%; in test [11], -9.05%.
On to `CC(C)NC(=O)N1CCN(C(=O)N(C)C)CC2(CC(=O)N(C)C2)C1` (stereo unspecified), for which the Percent Effect is -3.05% in test [1]; 13.5% in [2]; -4.22% in [3]; 1.04% in test [4]; 1.56% in [5]; 6.25% in test [6]. In addition, the Percent Effect in test [7] was 18.5%; in test [8], 7.62%; in test [9], 8.91%; in test [10] it was 13.4%; in test [11], -7.18%.
As to `CCn1ccnc1CN1CCCN(C(=O)Cn2nc(C)cc2C)CC1`, the Percent Effect in [1] is -2.55%; in test [2], 0%; in test [3] it was 9.91%; in [4], -9.39%; in [5] it was 1.08%; in test [6], -0.21%. For the same compound, the Percent Effect in [7] was 3.31%; in [8] it was -12.9%; in [9], -1.91%; in test [10], 0%; in test [11], -14.3%.
Regarding `O=C(c1ccc(Br)o1)N1CCCCC1Cn1cccn1` (stereo unspecified), the Percent Effect in test [1] was -1.08%; in [2] it was 2.7%; in [3] it was -1.88%; in test [4] it was 12.6%; in [5], 0.279%; in test [6], 0.924%. Also, the Percent Effect in [7] was found to be 15.3%; in test [8], 18.2%; in test [9], 0.99%; in [10], 3.66%; in test [11], 0.762%.
Regarding `CC(C)Cc1noc(CN2CCC(NC(=O)c3cccs3)CC2)n1`, the Percent Effect in [1] was -4.22%; in test [2], 15.6%; in [3], 5.36%; in [4], 8.56%; in [5], 3.64%; in test [6], -8.28%. Further, the Percent Effect in [7] is 19%; in test [8], 3.93%; in test [9], 6.45%; in test [10] it was 16.1%; in [11] it was -6.14%.
For `CC(C)c1ncc2c(n1)CN(Cc1ccc(C(N)=O)cc1)CC2`, the Percent Effect in test [1] was -5.85%; in test [2] it was 18.4%; in test [3], -25.7%; in test [4], -1.87%; in test [5], 10.7%; in test [6], -2.68%. Also, the Percent Effect in test [7] was 11.5%; in test [8] it was 11.1%; in test [9], 12.2%; in test [10] it was 19.5%; in test [11], -14.2%.
For the compound `Cc1cc(CN2CCCC2c2c(C)nn(C)c2Cl)no1` (stereo unspecified), the Percent Effect in [1] is -2.25%; in test [2], 21.1%; in [3], -2.49%; in [4], -2.11%; in [5] it was 3.46%; in test [6], 3.24%. The Percent Effect in test [7] is 13.4%; in test [8], 3.96%; in test [9] it was 10.3%; in test [10], 28.4%; in test [11] it was -10.3%.
For `O=C(NCc1ccco1)C1CCCN1Cc1nc(-c2ccco2)no1` (stereo unspecified), the Percent Effect was -0.649% in test [1]; 13.5% in [2]; 0.501% in [3]; -7.57% in test [4]; -4.18% in test [5]; 4.99% in test [6]. The Percent Effect is 7.9% in test [7]; 10.9% in test [8]; 7.92% in [9]; 15.8% in [10]; -0.371% in [11].
In the case of `Cc1cccc(-c2noc(CN3CCCC(Cn4cncn4)C3)n2)c1` (stereo unspecified), the Percent Effect is -6.12% in [1]; 20.2% in [2]; -9.05% in test [3]; 10.8% in test [4]; 8.59% in test [5]; 3.04% in test [6]. The Percent Effect in [7] was 5.16%; in test [8], 5.05%; in test [9], 6.4%; in test [10], 21.5%; in test [11], -4.86%.
